Test results reported in PubChem BioAssay (NCI).
Compounds without any hit were thinned out: in the full panel of roughly 83,000, 20% have a hit.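 Assay: single dose, 48 h. Readout: percent growth (0 = no net growth; negative = cell death). Active: <10.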 Unmarked numbers belong to inactive results. Activity calls are given as the source filed them.

Columns and labels:
Test in all cases: NCI-60 one-dose screen, 48 h (100 = growth as untreated, 0 = no growth, -100 = all killed)
Conditions in all cases: 10 µM unless noted
T-47D breast = tested on: T-47D breast
BT-549 breast = tested on: BT-549 breast
MDA-MB-435 melanoma = tested on: MDA-MB-435 melanoma
SW-620 colon = tested on: SW-620 colon
MCF7 breast = tested on: MCF7 breast
HCT-116 colon = tested on: HCT-116 colon
HCC-2998 colon = tested on: HCC-2998 colon
KM12 colon = tested on: KM12 colon

| SMILES | growth (T-47D breast) | growth (BT-549 breast) [%] | growth (MDA-MB-435 melanoma) | growth (SW-620 colon) | growth (MCF7 breast) | growth (HCT-116 colon) | growth (HCC-2998 colon) | growth (KM12 colon) |
| --- | --- | --- | --- | --- | --- | --- | --- | --- |
| N=C1C(c2nc3ccccc3s2)=C(O)CN1c1cc(Cl)cc(Cl)c1 | 97% | 71.3 | 41.6% | 54.8% | 148% | 46.5% | 85.8% | 64.7% |
| N#C/C(=C\c1c(-c2ccccc2)[nH]c2ccccc12)C(=O)c1ccc(Cl)cc1 | 84.9% | 64.7 | 13.5% | 21.1% | -27.9% (active) | 30.9% | 30.7% | 20% |
| CCCCCCNC(=O)Nc1ccc2cc3ccc(NC(=O)NCCCCCC)cc3nc2c1 | -24.8% (active) | 89.4 | -83.6% (active) | -78.1% (active) | -57.4% (active) | -18.9% (active) | -24.5% (active) | 19.4% |
| CC(=O)O[C@H]1Cc2c([nH]c3ccccc23)[C@@H](c2ccc(Cl)cc2)N1C(=O)CCNC(C)(C)C | 74.3% | 53.7 | 70% | 61.1% | 34.3% | 20.8% | 60.3% | 66.6% |
| CC(C)N1C(=O)/C(=C2\SC(=S)N(C(C)C)C2=O)SC1=S | 82.8% | 98.7 | 100% | 94.9% | 96.8% | 95% | 98.3% | 99.9% |
| CC1(C)CC[C@]23CC[C@]4(C)[C@H](CC[C@@H]5[C@@]6(C)CCCNC(C)(C)[C@@H]6CC[C@]54C)[C@H]2[C@H]1OC3 | 2.46% (active) | 76.4 | -80% (active) | -71.9% (active) | -25% (active) | -99.4% (active) | -55.5% (active) | -69% (active) |
| CC(=O)OC[C@]12CC[C@@H](C(=O)CBr)[C@@H]1[C@H]1CC[C@@H]3[C@@]4(C)CC[C@H](OC(C)=O)C(C)(C)[C@@H]4CC[C@@]3(C)[C@]1(C)CC2 | 85.3% | 84 | 93.3% | 100% | 89% | 88.2% | 111% | 97.7% |
| Cc1ccc(NC(C(=O)c2ccccc2)c2ccccc2)cc1 (configuration not stated) | 25.9% | 42.2 | 30.6% | 67.1% | 38.5% | 35.6% | 55.1% | 23.7% |
| COc1ccc(C(=O)C2C(C#N)C(C#N)C3c4ccccc4C=CN23)cc1 (configuration not stated) | 61.5% | 95 | 96.1% | 99.7% | 91.3% | 86.1% | 101% | 98.3% |
| N#CC1=C(N)Oc2c(ccc3ccccc23)C1c1ccccc1Cl (configuration not stated) | 66.5% | 20.7 | -41.2% (active) | 21.9% | 16.8% | 11.9% | 17.7% | 12.8% |
| Nc1c(C(=O)Nc2cccc3cnccc23)sc2nc3c(cc12)CN(Cc1ccccc1)CC3 | 102% | 100 | 108% | 104% | 96.5% | 100% | 115% | 102% |
| CCCCOc1ccc(/C(C)=N/Nc2cc(C)nc3ccc(Br)cc23)cc1 | 85.5% | 107 | 92.8% | 5.89% (active) | 21.3% | 27.7% | 45.8% | 62.9% |
| CC1(C)CC(=O)C2=C(C1)N(c1ccc(F)cc1F)C(N)=C(C#N)C2c1cc(Br)ccc1F (configuration not stated) | 110% | 106 | 101% | 89.6% | 95% | 80.9% | 107% | 88.7% |
| Cc1ccc(CNc2c3ccccc3nc3cc(NC(=O)CCN4CCCC4)ccc23)cc1 | 16.9% | 35.3 | 8.86% (active) | -57.4% (active) | -22.4% (active) | -77.9% (active) | -15.8% (active) | -6.45% (active) |
| O=C1Nc2cc(-c3ccc(NC(=O)C4CC4)cc3)ccc2/C1=C/c1ccc[nH]1 | 21.7% | 104 | 99.9% | 113% | 12.8% | 104% | 111% | 39.8% |
| O=C(Nc1ccc(-c2ccc3c(c2)NC(=O)/C3=C\c2ccc[nH]2)cc1)NC1CC1 | 32.1% | 103 | 98.6% | 103% | 15.8% | 96.6% | 107% | 19.1% |
| COc1cc(/C=C/c2cc(O)c(C(C)=O)c(O)c2)cc2c1O[C@]1(C)CC[C@@H](O)C(C)(C)[C@H]1C2 | 49% | 22.1 | 73% | 69.3% | 45.3% | 45.2% | 75.1% | 53.9% |
| O=S(=O)(NCCNc1nccc(-c2c(-c3cccc(F)c3)nc3sccn23)n1)c1ccc(Br)cc1 | 30.5% | 63.3 | 21.3% | 54.8% | 23.5% | 33.9% | 79.5% | 42.5% |
| O=C1c2ccccc2CCC12OC2c1cn(-c2ccccc2)nc1-c1ccc(Cl)cc1 (configuration not stated) | 93.1% | 126 | 100% | 95.6% | 87.7% | 47.4% | 108% | 97.9% |
| COc1ccc(-c2cnc3c(-c4cccc5cnccc45)cnn3c2)cc1 | 22.8% | 50.1 | 62.9% | 60.7% | 78.7% | -15% (active) | 99.1% | 63.1% |
| COc1ccc(/C=C(\C#N)n2nc3cccc(F)c3n2)cc1 | 90.5% | 109 | 77.4% | 103% | 89.5% | 101% | 107% | 93.7% |
| COc1cc2c(=O)n(CCCN(C)C)c3c4cc5c(cc4ccc3c2cc1OC)OCO5 | 85.8% | 47.8 | 67.6% | 38.6% | 25.3% | 30.6% | 86.8% | 47.8% |
| O=C1Nc2cc(-c3ccc(NS(=O)(=O)c4ccccc4)cc3)ccc2/C1=C/c1ccc[nH]1 | 18.5% | 24.6 | 88.2% | 84.9% | 6.53% (active) | 82% | 91.6% | 46.7% |
| COC(=O)C1=C(C(=O)ON)[C@@H]2C=C[C@@]1([C@@H](Cc1ccccc1)Nc1ccccc1)O2 | -35.9% (active) | 118 | 101% | -71.2% (active) | 90.8% | -77.7% (active) | 93.6% | 96.5% |
| CNC(=O)c1cccc(Cn2nc(C)c(NC(=O)c3ccc(COc4ccc(C(F)(F)F)cc4C)cc3)c2C)n1 | 7.54% (active) | 22.1 | 43.2% | 81.8% | 21.7% | 24.4% | 61.7% | 65.4% |
| CN(CCN(C)c1ccc(C(=N)N)cc1)c1ccc(C(=N)N)cc1 | 163% | 86 | 90.5% | 104% | 108% | 104% | 97% | 91.3% |
| O=C1CC(=O)OC(c2ccc([N+](=O)[O-])cc2)O1 | 17.9% | 51.4 | -27.9% (active) | -42.8% (active) | 7.35% (active) | -68.8% (active) | 7.55% (active) | -75.3% (active) |
| CC(C)N1C(=O)S/C(=C2/SC(=O)N(C(C)C)C2=O)C1=O | 104% | 93.6 | 100% | 102% | 97.9% | 105% | 104% | 99.9% |
| COc1cc(/C=C\c2cc(OC)c(OC)c(OC)c2)cc(NC(=O)/C=C/c2cc(OC)c(OC)c(OC)c2)c1OC | 19.6% | 26.2 | -13.1% (active) | 57% | 27.6% | 41.1% | 70.8% | 28.7% |
